Screening data deposited in PubChem BioAssay by The Scripps Research Institute Molecular Screening Center.
Sampled rows, rich in hits. Any-hit rate of the full collection: about 4.1%.
ABHD5 PLIN5 PPI: ABHD5-PLIN5 interaction inhibitors, primary screen, cell lysate, split luciferase complementation, luminescence; hit rate 0.78% among 360,000; AID 602281, 2012; inhibition, % at 4 µM; Perilipin-5 (Homo sapiens) + 1-acylglycerol-3-phosphate O-acyltransferase ABHD5 (Homo …; Split G. princeps luciferase complementation, 4 h;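 active = inhibition above the mean inhibition across every tested compound plus 3 SD, cut at about 22% in these data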
Target sequence (Q00G26 whole entry, looked up): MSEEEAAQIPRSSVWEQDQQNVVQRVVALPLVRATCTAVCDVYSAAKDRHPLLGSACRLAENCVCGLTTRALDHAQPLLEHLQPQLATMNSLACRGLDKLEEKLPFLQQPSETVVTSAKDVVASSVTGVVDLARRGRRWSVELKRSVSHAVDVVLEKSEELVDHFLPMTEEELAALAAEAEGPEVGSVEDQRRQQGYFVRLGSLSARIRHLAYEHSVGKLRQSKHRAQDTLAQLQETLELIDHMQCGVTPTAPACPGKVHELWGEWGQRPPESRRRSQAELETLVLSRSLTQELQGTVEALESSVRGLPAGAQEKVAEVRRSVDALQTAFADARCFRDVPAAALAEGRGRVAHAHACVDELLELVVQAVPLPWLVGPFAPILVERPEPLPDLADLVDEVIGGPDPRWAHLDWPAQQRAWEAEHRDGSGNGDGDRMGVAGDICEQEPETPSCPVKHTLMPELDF
Target sequence (Q8WTS1 whole entry, looked up): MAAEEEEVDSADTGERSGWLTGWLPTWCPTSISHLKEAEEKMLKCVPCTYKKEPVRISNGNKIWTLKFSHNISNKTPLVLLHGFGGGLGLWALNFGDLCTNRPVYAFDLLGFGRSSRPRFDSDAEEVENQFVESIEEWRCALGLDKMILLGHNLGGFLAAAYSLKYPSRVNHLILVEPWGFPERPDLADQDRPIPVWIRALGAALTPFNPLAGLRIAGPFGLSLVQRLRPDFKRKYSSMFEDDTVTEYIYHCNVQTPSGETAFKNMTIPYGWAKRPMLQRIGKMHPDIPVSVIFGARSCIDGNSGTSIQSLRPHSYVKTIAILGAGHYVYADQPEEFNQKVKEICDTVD
LEDGF integ inh: blockers of LEDGF/p75-dependent integrase strand transfer – biochemical, TR-FRET, high throughput, primary screen; HIV-1 integrase (with human LEDGF/p75); TR-FRET IN-LEDGF/p75 DNA integration, Eu/Cy5; inhibition, % at 3.7 µM; hit rate 0.64% among 370,000; AID 743269, 2014;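 active = inhibition above the screen-wide mean plus 3 SD, cut at about 13% in these data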;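 note: signal is the Cy5 over europium emission ratio at 671 and 618 nm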
MBD2 inh: inhibitors of MBD2 binding to methylated DNA, primary screen, biochemical, TR-FRET, DNA-binding domain, human; Methyl-CpG-binding domain protein 2 (Homo sapiens), Q9UBB5; MBD2 binding to methylated oligonucleotide; inhibition, % at 4.4 µM; hit rate 0.31% among 370,000; AID 686964, 2013; in the data active = inhibition above about 13%
rCAG binder: binders of r(CAG) RNA repeats, primary screen, biochemical, fluorescence. r(CAG) RNA repeat, TO-PRO-1 dye displacement fluorescence. inhibition, % at 3 µM. hit rate 1.3% among 370,000;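 active = inhibition above the plate cutoff, the mean of all test compounds on that plate plus 3 SD, cut at about 35% in these data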;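 note: higher means more dye released from RNA so lower well fluorescence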
UHRF1 binding: UHRF1 methylated DNA binding inhibitors, primary screen, counter-screen for MBD2 inhibitor project, biochemical, TR-FRET, human UHRF1, single concentration | E3 ubiquitin-protein ligase UHRF1 (Homo sapiens), Q96T88 | UHRF1 binding to methylated oligo | inhibition, % at 4.4 µM | hit rate 0.75% among 370,000; in the data active = inhibition above about 21%;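 note: UHRF1 SRA domain binding a hemimethylated CpG hairpin DNA probe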
PRMT1 inh: PRMT1 methyltransferase inhibitors, primary screen, biochemical, fluorescence polarization. hit rate 1.3% among 370,000. recombinant PRMT1, activity-based probe fluorescence polarization. Protein arginine N-methyltransferase 1 (Homo sapiens), Q99873. inhibition, % at 2.79 µM. AID 652257, 2013;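 active = inhibition above about 21% made by adding two undisclosed values, limit read from the data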
A number is an active result; – = inactive; · = not tested or not shown.

SMILES | ABHD5 PLIN5 PPI | LEDGF integ inh | MBD2 inh | rCAG binder | UHRF1 binding | PRMT1 inh
Cc1csc(N=Cc2ccc([N+](=O)[O-])o2)n1 | – | 20.6 | – | – | 21.7 | 23.2
Cc1cc(C)c(-c2csc(NC(=O)C3=COCCO3)n2)cc1C | – | – | – | – | – | –
CCOC(=O)Cc1csc(NC(=O)c2cc(=O)c3ccccc3o2)n1 | – | – | – | – | – | –
COC(=O)c1ccc2nc(-c3ccc(Cl)cc3)c(Cc3ccsc3)n2c1 | – | – | – | – | 21 | –
COCC(=O)Nc1sc2c(c1C(=O)OC)CCCC2 | – | – | – | – | – | –
O=C(N/N=C/c1ccco1)c1cccc(N2Cc3ccccc3C2)c1 | – | – | – | 37 | – | –
Cc1ccc(S(=O)(=O)OCC(=O)Nc2ccc(C(=O)O)c(O)c2)cc1 | – | 14.7 | – | 40.0 | – | 21.4
COc1ccccc1C(=O)Nc1ccc(S(=O)(=O)Nc2nccs2)cc1 | – | – | – | – | – | –
CCOC(=O)C1CCN(C(=O)CSc2nccc(C)n2)CC1 | – | – | – | – | 65 | –
Cc1ccc2c(c1)c1c3n2CCCNC3CCC1 (configuration not stated) | – | – | – | – | – | –
Nc1nc(Sc2ccc(C(F)(F)F)cc2[N+](=O)[O-])n[nH]1 | – | – | – | – | – | –
CNC1=C(N(C(C)=O)c2ccc(Br)cc2)C(=O)c2ccccc2C1=O | – | 23 | – | – | – | –
COC(=O)c1ccc2nc(-c3ccccc3)c(Cc3ccc(C)cc3)n2c1 | – | – | – | – | – | –
COc1ccccc1Sc1nc(-c2ccccc2)ncc1OC | – | – | – | – | 48 | –
CC(C)NC(=O)N[C@@H]1C[C@@H]2O[C@@H](CO)CC[C@@H]2O[C@@H]1CCc1ccc(-c2ccc(F)cc2)cc1 | · | – | – | – | – | –
CCC(=O)c1ccc(OCC(=O)NC2CCN(Cc3ccccc3)CC2)cc1 | – | – | – | – | – | –
C/C(=C\c1ccccc1F)C(=O)c1c(C)cc(C)[nH]c1=O | – | – | – | – | – | –
COc1ccc(NC(=O)/C(Cl)=C(/Cl)S(=O)(=O)Cc2ccc(C)cc2)cn1 | 64 | · | · | · | · | ·
Cc1ccc(NC(=S)/C(C#N)=C2/Nc3ccccc3S2)cc1 | – | – | – | 91.6 | – | –
CN(CCc1cnn(C)c1)C(=O)CCc1nnc(CCCc2ccccc2)o1 | – | – | – | – | 48 | –
c1ccc(COc2ccc(OCCCNC3CCCC3)cc2)cc1 | – | – | – | – | 30.6 | –
C=CCN1C(=O)[C@@H](CC(=O)NCc2ccccc2)[C@]2(C(=O)OC)CCCCC=C12 | · | – | – | – | – | –
Cc1ccc(NC(=O)OC2CC3CC2[C@H]2CCCCN2[C@H]3C)cc1 (some centres not stated) | · | – | – | – | – | –
CN(CCOc1ccccc1)CC(=O)Nc1ccc(S(=O)(=O)N2CCCC2)cc1 | – | – | – | – | 25 | –
COC(=O)[C@]12C[C@H](CC(=O)NCCCCc3ccccc3)C(=O)N(Cc3ccc(Cl)cc3Cl)C1=C[C@H](C(C)(C)C)O[C@@H]2C | · | – | – | – | – | –
SMILES | ABHD5 PLIN5 PPI | LEDGF integ inh | MBD2 inh | rCAG binder | UHRF1 binding | PRMT1 inh
Cc1ccc(Cc2c(-c3ccc(C#N)cc3)nc3ccc(Br)cn23)cc1 | – | – | – | – | 22.1 | –
O=C1COc2ccccc2C(c2nnnn2-c2ccc3ccccc3c2)N1C1CC1 (configuration not stated) | · | – | – | – | – | –
Cc1cccc(CS(=O)(=O)c2nnc([C@H](Cc3ccccc3)NC(=O)OC(C)(C)C)o2)c1 | 43 | · | · | · | · | ·
COC(=O)[C@]12C[C@H](CC(=O)NCC34CC5CC(CC(C5)C3)C4)C(=O)N(Cc3cccc4ccccc34)C1=C[C@H](C(C)C)O[C@@H]2C1CC1 | · | – | – | – | – | –
C[C@@H]1COc2cc(N3CCCCC3)ccc2S(=O)(=O)N1 | · | – | – | – | 21.8 | –
COC(=O)C1CN(Cc2ccc(F)cc2)CCS(=O)(=O)N1Cc1cn(Cc2ccc(F)cc2)nn1 (configuration not stated) | · | – | – | – | – | –
